Test results taken from PubChem BioAssay (NCATS).
Results filed as inconclusive are left out. Activity calls are given as the source filed them. Calls follow the shape of the full dose curve.

Columns and labels:
[1] = Primary qHTS for inhibitors of SARS-S pseudo-typed particle cell entry (AID 1479145); also: nearly all actives have a fitted effect of over 45% in size; as to activity change, negative = inhibition: series mostly up to about 57 µM
[2] = Primary qHTS for Huh7 cytotoxicity: counterscreen for inhibitors of MERS-S pseudotyped particle cell entry (AID 1479147)
[3] = Primary qHTS for inhibitors of MERS-S pseudo-typed particle cell entry (AID 1479149); also: nearly all actives have a fitted effect of over 60% in size; as to activity change, negative = inhibition: series mostly up to about 57 µM
[4] = Primary qHTS for Vero E6 cytotoxicity: counterscreen for inhibitors of SARS-S pseudo-typed particle cell entry (AID 1479150)
% is scaled to controls: 0 for no effect and ±100 for the full control effect.

Cc1ccccc1N1CCN(CCc2nnc3n2CCCC3)CC1
inactive: Potency [1] | Potency [2] | Potency [3] | Potency [4]

C=CCc1ccc(O)c(OC)c1
inactive: Potency [1] | Potency [2] | Potency [3] | Potency [4]

CCCCCCCC/C=C/C(=O)O
inactive: Potency [1] | Potency [2] | Potency [3] | Potency [4]

CCN1CCCC1CNC(=O)c1cc(S(=O)(=O)CC)c(N)cc1OC (stereo unspecified)
inactive: Potency [1] | Potency [2] | Potency [3] | Potency [4]

OC[C@H]1O[C@@H](n2cnc3c2NC=NC[C@H]3O)C[C@@H]1O
inactive: Potency [1] | Potency [2] | Potency [3] | Potency [4]

C[C@]12C=CC(=O)C=C1CC[C@@H]1[C@@H]2C(=O)C[C@@]2(C)[C@H]1CC[C@]2(O)C(=O)CO
inactive: Potency [1] | Potency [2] | Potency [3] | Potency [4]

CCCCCCCCCCCCCCCC(=O)OCCC1CCN(CCCN2c3ccccc3Sc3ccc(S(=O)(=O)N(C)C)cc32)CC1
inactive: Potency [1] | Potency [2] | Potency [3] | Potency [4]

CCOC(=O)c1ccc(OCCN2C[C@H](O)[C@@H](O)[C@H](O)[C@H]2CO)cc1
inactive: Potency [1] | Potency [2] | Potency [3] | Potency [4]

Cc1ccccc1C(=O)N1CC/C(=N\OS(=O)(=O)O)c2ccc(Cl)cc21
inactive: Potency [1] | Potency [2] | Potency [3] | Potency [4]

O=C(CO)[C@@H](O)[C@H](O)[C@@H](O)CO
inactive: Potency [1] | Potency [2] | Potency [3] | Potency [4]

O=S(=O)(O)CCS
inactive: Potency [1] | Potency [2] | Potency [3] | Potency [4]

C[N+](C)(CCOc1ccccc1)Cc1cccs1
inactive: Potency [1] | Potency [2] | Potency [3] | Potency [4]

COc1cnc(NS(=O)(=O)c2ccc(N)cc2)nc1
inactive: Potency [1] | Potency [2] | Potency [3] | Potency [4]

Cc1nnc(NS(=O)(=O)c2ccc(N)cc2)s1
inactive: Potency [1] | Potency [2] | Potency [3] | Potency [4]

COc1cc(NS(=O)(=O)c2ccc(N)cc2)nc(C)n1
inactive: Potency [1] | Potency [2] | Potency [3] | Potency [4]

O=C(O)CCC(=O)O
inactive: Potency [1] | Potency [2] | Potency [3] | Potency [4]

COc1ccc(O)cc1
inactive: Potency [1] | Potency [2] | Potency [3] | Potency [4]

Cc1cc2cc3c(C)cc(=O)oc3c(C)c2o1
inactive: Potency [1] | Potency [2] | Potency [3] | Potency [4]

COc1cc2c3cc1Oc1cc(ccc1O)C[C@@H]1c4c(cc(OC)c(O)c4Oc4ccc(cc4)C[C@@H]3N(C)CC2)CC[N+]1(C)C
inactive: Potency [1] | Potency [2] | Potency [3] | Potency [4]

O=C(O)c1cc(=O)[nH]c(=O)[nH]1
inactive: Potency [1] | Potency [2] | Potency [3] | Potency [4]

C[C@]12C=CC(=O)C=C1CC[C@@H]1[C@@H]2[C@@H](O)C[C@@]2(C)[C@H]1CC[C@]2(O)C(=O)CO
inactive: Potency [1] | Potency [2] | Potency [3] | Potency [4]

OCCOCCN1CCN(C2=Nc3ccccc3Sc3ccccc32)CC1
inactive: Potency [1] | Potency [2] | Potency [3] | Potency [4]

NC(=O)N1c2ccccc2C=Cc2ccccc21
inactive: Potency [1] | Potency [2] | Potency [3] | Potency [4]

O=C1O[C@H](CO)[C@@H](O)[C@H](O)[C@H]1O
inactive: Potency [1] | Potency [2] | Potency [3] | Potency [4]

CC(C)(CO)[C@@H](O)C(=O)NCCCO
inactive: Potency [1] | Potency [2] | Potency [3] | Potency [4]

O=C(O)c1cc(=O)c2c(OCC(O)COc3cccc4oc(C(=O)O)cc(=O)c34)cccc2o1
inactive: Potency [1] | Potency [2] | Potency [3] | Potency [4]

O=c1[nH]cnc2[nH]ncc12
inactive: Potency [1] | Potency [2] | Potency [3] | Potency [4]

C[C@@H](O)[C@H]1C(=O)N2C(C(=O)O)=C(SCCN=CN)C[C@H]12
inactive: Potency [1] | Potency [2] | Potency [3] | Potency [4]

CC(=O)O[C@@H]1C(=O)O[C@@H]2[C@H]1OC(=O)[C@@H]2OC(C)=O
inactive: Potency [1] | Potency [2] | Potency [3] | Potency [4]

NS(=O)(=O)c1cc(C(=O)O)cc(N2CCCC2)c1Oc1ccccc1
inactive: Potency [1] | Potency [2] | Potency [3] | Potency [4]

S=P(N1CC1)(N1CC1)N1CC1
inactive: outcome [1] inactive [at 0.573 µM] | activity change, negative = cytotoxicity [2] -8.32% [at 0.573 µM] | activity change, negative = inhibition [3] 3.72% [at 0.573 µM] | activity change, negative = cytotoxicity [4] -9.38% [at 0.573 µM]

Cc1onc(-c2ccccc2)c1-c1ccc(S(N)(=O)=O)cc1
inactive: Potency [1] | Potency [2] | Potency [3] | Potency [4]

CCN1CCN(C(=O)N[C@@H](C(=O)N[C@@H]2C(=O)N3[C@@H]2SC(C)(C)[C@H]3C(=O)O)c2ccccc2)C(=O)C1=O
inactive: Potency [1] | Potency [2] | Potency [3] | Potency [4]

CN/C(=C\[N+](=O)[O-])NCCSCc1csc(CN(C)C)n1
inactive: Potency [1] | Potency [2] | Potency [3] | Potency [4]

Cc1cccc(C)c1NC(=O)CC12CCCN1CCC2
inactive: Potency [1] | Potency [2] | Potency [3] | Potency [4]

CC(=O)NCCCS(=O)(=O)O
inactive: Potency [1] | Potency [2] | Potency [3] | Potency [4]

CCCCC(CC)COC(=O)c1ccccc1O (stereo unspecified)
inactive: Potency [1] | Potency [2] | Potency [3] | Potency [4]

CCOC(=O)[C@H](CCc1ccccc1)N[C@H]1CCCN2CCC[C@@H](C(=O)O)N2C1=O
inactive: Potency [1] | Potency [2] | Potency [3] | Potency [4]

CCC(Cc1c(I)cc(I)c(N)c1I)C(=O)O (stereo unspecified)
inactive: Potency [1] | Potency [2] | Potency [3] | Potency [4]

N[C@@H](CCC(=O)N[C@@H](CS)C(=O)NCC(=O)O)C(=O)O
inactive: Potency [1] | Potency [2] | Potency [3] | Potency [4]

O=C(O)/C=C\C(=O)O
inactive: Potency [1] | Potency [2] | Potency [3] | Potency [4]

Nc1ccn([C@@H]2CS[C@H](CO)O2)c(=O)n1
inactive: Potency [1] | Potency [2] | Potency [3] | Potency [4]

C[N+](C)(C)CCOC(N)=O
inactive: Potency [1] | Potency [2] | Potency [3] | Potency [4]

Cc1ncc(CO)c(CO)c1O
inactive: Potency [1] | Potency [2] | Potency [3] | Potency [4]

O=c1cc[nH]c(=O)[nH]1
inactive: Potency [1] | Potency [2] | Potency [3] | Potency [4]

CCCc1nc(C(C)(C)O)c(C(=O)OCc2oc(=O)oc2C)n1Cc1ccc(-c2ccccc2-c2nn[nH]n2)cc1
inactive: Potency [1] | Potency [2] | Potency [3] | Potency [4]

CCN1CCC[C@H]1CNC(=O)c1cc(S(N)(=O)=O)ccc1OC
inactive: Potency [1] | Potency [2] | Potency [3] | Potency [4]

C#CCN[C@@H]1CCc2ccccc21
inactive: Potency [1] | Potency [2] | Potency [3] | Potency [4]

C[C@]12CCC(=O)C=C1CC[C@@H]1[C@@H]2[C@@H](O)C[C@@]2(C)[C@H]1CC[C@]2(O)C(=O)COC(=O)CCC(=O)O
inactive: Potency [1] | Potency [2] | Potency [3] | Potency [4]

Cc1cccn2c(=O)c(-c3nnn[nH]3)cnc12
inactive: Potency [1] | Potency [2] | Potency [3] | Potency [4]

CCOC(=O)c1ccc(O)cc1
inactive: Potency [1] | Potency [2] | Potency [3] | Potency [4]

COC(=O)/C=C\C(=O)OC
inactive: Potency [1] | Potency [2] | Potency [3] | Potency [4]

O=C(O)Cc1cccc(-c2cc(CCCCCCc3ccc(O[C@H]4O[C@H](CO)[C@@H](O)[C@H](O)[C@@H]4O)c(-c4cccc(CC(=O)O)c4)c3)ccc2O[C@H]2O[C@H](CO)[C@@H](O)[C@H](O)[C@@H]2O)c1
inactive: activity change, negative = inhibition [1] -22.9% [at 0.573 µM] | outcome [2] inactive [at 0.573 µM] | outcome [3] inactive [at 0.573 µM] | outcome [4] inactive [at 0.573 µM]

NCCNCCNCCN
inactive: Potency [1] | Potency [2] | Potency [3] | Potency [4]

O=C1c2c(O)cccc2Cc2cccc(O)c21
inactive: Potency [1] | Potency [2] | Potency [3] | Potency [4]

O=C(CCOCCOCCOCCOCCC(=O)Nc1c(I)cc(I)c(C(=O)O)c1I)Nc1c(I)cc(I)c(C(=O)O)c1I
inactive: Potency [1] | Potency [2] | Potency [3] | Potency [4]

COc1ccc(C(=O)c2ccccc2)c(O)c1
inactive: Potency [1] | Potency [2] | Potency [3] | Potency [4]

Nc1ccn(C[C@@H](CO)OCP(=O)(O)O)c(=O)n1
inactive: outcome [1] inactive [at 0.573 µM] | outcome [2] inactive [at 0.573 µM] | outcome [3] inactive [at 0.573 µM] | activity change, negative = cytotoxicity [4] -5.43% [at 0.573 µM]

NS(=O)(=O)c1cc2c(cc1Cl)NC(CC1CCCC1)NS2(=O)=O (stereo unspecified)
inactive: Potency [1] | Potency [2] | Potency [3] | Potency [4]

O=C(O)c1cc(N=Nc2ccc(O)c(C(=O)O)c2)ccc1O
inactive: Potency [1] | Potency [2] | Potency [3] | Potency [4]

CCCCOC(=O)c1ccc(O)cc1
inactive: Potency [1] | Potency [2] | Potency [3] | Potency [4]

CC(=O)N=c1sc(S(N)(=O)=O)nn1C
inactive: Potency [1] | Potency [2] | Potency [3] | Potency [4]

CC(=O)Nc1c(I)c(NC(C)=O)c(I)c(C(=O)O)c1I
inactive: Potency [1] | Potency [2] | Potency [3] | Potency [4]

CCCCCC=CCC=CCCCCCCCC(=O)OCC
inactive: Potency [1] | Potency [2] | Potency [3] | Potency [4]

CO/N=C(\C(=O)N[C@@H]1C(=O)N2C(C(=O)O)=C(C[N+]3(C)CCCC3)CS[C@H]12)c1csc(N)n1
inactive: Potency [1] | Potency [2] | Potency [3] | Potency [4]

C[N+]1(C)CCCC(OC(=O)C(O)(c2ccccc2)c2ccccc2)C1 (stereo unspecified)
inactive: Potency [1] | Potency [2] | Potency [3] | Potency [4]

CCCc1c2oc(C(=O)O)cc(=O)c2cc2c(=O)cc(C(=O)O)n(CC)c12
inactive: Potency [1] | Potency [2] | Potency [3] | Potency [4]

CNC[C@H](O)[C@@H](O)[C@H](O)[C@H](O)CO
inactive: Potency [1] | Potency [2] | Potency [3] | Potency [4]

COc1ccc2[nH]cc(CCNC(C)=O)c2c1
inactive: Potency [1] | Potency [2] | Potency [3] | Potency [4]

COP(=S)(OC)Oc1ccc(S(=O)(=O)N(C)C)cc1
inactive: Potency [1] | Potency [2] | Potency [3] | Potency [4]

COCCCOc1ccnc(CS(=O)c2nc3ccccc3[nH]2)c1C (stereo unspecified)
inactive: Potency [1] | Potency [2] | Potency [3] | Potency [4]

CC(O)(P(=O)(O)O)P(=O)(O)O
inactive: Potency [1] | Potency [2] | Potency [3] | Potency [4]

CN1C(CSCC(F)(F)F)Nc2cc(Cl)c(S(N)(=O)=O)cc2S1(=O)=O (stereo unspecified)
inactive: Potency [1] | Potency [2] | Potency [3] | Potency [4]

CCO[C@H](Cc1ccc(OCCc2ccc(OS(C)(=O)=O)cc2)cc1)C(=O)O
inactive: Potency [1] | Potency [2] | Potency [3] | Potency [4]
